Assay outcomes: PubChem, Broad Institute
Tgondii IFNg: inhibitors of Toxoplasma gondii growth with IFN-gamma | AID 1259416 | activity change, negative = inhibition, % (no concentration beside the values) | 69,000 tested, 3.8% active | Toxoplasma gondii growth in IFN-gamma-treated host cells; stronger effect = lower value; in the data active means activity change below about -70%, passing the limit was not always enough;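 further: host cells are HeLa cells infected with Toxoplasma gondii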
* hit, by the source's call; i = inactive; ! = not active in a repeat. The entries come from a sample that favours hits as a whole.

SMILES	Tgondii IFNg
Clc1ccc(N/N=C(\c2ccccc2)c2ccccn2)nc1	-41
COc1ccc(NC(=O)COc2nc(C)nc3ccccc23)cc1	18
O=c1oc2ccccc2cc1-c1csc(-c2cccc([N+](=O)[O-])c2)n1	1
Cc1ccc(NC(=O)CC(=O)N2CCN3CCCC3C2)c(C)c1 (centres undefined)	1
C/C=C/c1ccc(C2[C@@H]3CN(C(=O)Nc4ccccc4F)C[C@H]2N3)cc1 (some centres undefined)	-33
CCOCC(=O)N1CC[C@@H]2OCC[C@@]2(c2nc(C)no2)C1	142
Fc1ccc(CNc2nc(-c3nnc(-c4cccc(Cl)c4)o3)nc3ccccc23)cc1	-23
C1COC(c2nnc3n2CCNCC3)C1 (centres undefined)	6
Cc1ccc(S(=O)(=O)NCCc2csc(-c3ccc(Cl)cc3)n2)cc1C	-83*
Cc1ccc(NC(=O)Cn2ncc3c(N4CCN(c5ccccn5)CC4)ncnc32)cc1Cl	-74*
Cc1oc(-c2ccc(NC(=O)Cc3ccc(F)cc3)cc2)nc1Cn1cccn1	11
c1ccc(Cc2noc(-c3ccc(N4CCN5CCCC5C4)nc3)n2)cc1 (centres undefined)	3
Cc1nc(-c2ccc(Cl)cc2)sc1CCNC(=O)CCc1ccccc1	36
COc1ccc(-c2csc(CCNC(=O)C(C)n3cc(Cl)cn3)n2)cc1 (centres undefined)	25
CC1CCCN(S(=O)(=O)CCN)C1 (centres undefined)	10
c1ccc(CCCN2CCCN(Cc3cc4n(n3)CCCNC4)CC2)cc1	-40
Cc1ccc(CN2CC[C@@H]3[C@H](CO[C@H]3CN3CCOCC3)C2)o1	141
CC(C)c1cc(C(=O)N2CCCC(c3[nH]ncc3-c3ccccc3)C2)on1 (centres undefined)	-4
CCC(CNC1CCN(C(=O)C(C)C)CC1)N1CCOCC1 (centres undefined)	-20
Cc1cnn(Cc2nc(-c3ccc(NC(=O)c4cc(C)on4)cc3)oc2C)c1	-95*
CN(C)CCN(Cc1cccs1)S(=O)(=O)c1ccc2[nH]c(=O)ccc2c1	361
CO[C@@H]1CN(C)C(=O)c2cc(NC(=O)Nc3c(C)noc3C)ccc2OC[C@H](C)NC[C@@H]1C	-76*
CS(=O)(=O)c1ccc(C(=O)Nc2ccccc2)cc1	49
CCN1CCN(CC(=O)N2CCCC(c3cc(=O)n4c(n3)CCCCC4)C2)CC1 (centres undefined)	-1
Cc1ccc(C(=O)Nc2ccc(Cn3cncn3)cc2)c(=O)n1C	-43
SMILES	Tgondii IFNg
COC(=O)c1c(NCc2ccccc2OC)c2cccc(Cl)c2[nH]c1=O	-4
Cc1ccc(CN2CCC3(CC2)CNC(=O)CO3)s1	7
COc1ccc(S(=O)(=O)Nc2ccc3c(c2)C(=O)N([C@H](C)CO)C[C@H](C)[C@@H](CN(C)Cc2ccc(C(F)(F)F)cc2)OCCCC[C@@H](C)O3)cc1	-91*
Cn1ccnc1C(=O)N[C@H]1CN(c2ncc(F)cn2)[C@H]2CCCO[C@@H]12	-6
COc1ccc(-c2cc(N)n(C)n2)cc1	111
Cc1ccc(NC(=O)C(CC(C)C)NS(=O)(=O)c2ccc3[nH]c(=O)ccc3c2)cc1Cl (centres undefined)	67
C/C=C/c1ccc(C2[C@H]3CNC[C@@H]2N3C(=O)NC2CCCCC2)cc1 (some centres undefined)	-76*!
Cc1ccccc1NC(=S)c1cc(C(C)(C)C)c(O)c(C(C)(C)C)c1	14
COc1ccccc1N(Cc1nc(-c2ccc(OC(C)C)cc2)oc1C)S(=O)(=O)c1cccs1	-30
CC(C)N1CCc2cc(CN3CCN4C(=O)CNC(=O)C4C3)ccc21 (centres undefined)	5
CCCNc1ncc(CN2CCN(S(=O)(=O)c3ccccc3)CC2)cn1	-46
c1cc2c(cc1OCC1CCN(Cc3cc4n(n3)CCNC4)CC1)CCC2	-87*
Cc1ccc(C(=O)NCCc2sc(-c3ccc(Cl)cc3)nc2C)cc1C	-12
COCCN(C)C(=O)c1ccc2ccc(N3CCN(C(C)=O)CC3)n2c1	-1
COCC(=O)N1C[C@@H]2COC[C@]2(COCc2csc(C)n2)C1	-12
CC(C)n1cnnc1CN(C)C(=O)c1cccc(C#CC(C)(C)O)c1	9
CCc1ccccc1NC(=O)c1c(O)c2cccnc2n(-c2ccc(F)cc2)c1=O	-79*
COc1cc(OC)cc(-c2nc(N)c3c(C)c(-c4ccc(OC)c(OC)c4)sc3n2)c1	-65
O=C(NCCNc1ccc(Cl)cc1[N+](=O)[O-])c1cccnc1	-5
Cc1ccc(Cn2c(-c3ccc(F)cc3)c(-c3ccc(F)cc3)nnc2=O)cc1	-83*
NC(=O)c1[nH]c(C2CCCN(C(=O)COc3ccccc3)C2)nc1-c1ccccc1 (centres undefined)	-23
Cc1ccc(S(=O)(=O)N2C[C@H]3C[C@H](NC(=O)c4cc(=O)n(C)c(=O)n4C)[C@H]3C2)cc1	85
Cc1ccc(-c2nc(C(=O)N3CCCCCC3)c3n2CCCCC3)cc1	-80*
Cc1ccc(C)c(CNC(=O)c2ccc(-c3nc(CN4CCN(c5ccccc5)CC4)c(C)o3)cc2)c1	-79*
CC(=O)N1C2CN(Cc3ccc(C)o3)CC2C[C@@H]1C(=O)NCC1CC1 (some centres undefined)	-22
SMILES	Tgondii IFNg
COc1cccc(-c2nc3c(s2)CN(S(=O)(=O)c2cc(C)c(C)cc2C)CC3)c1	-51
CNC(=O)CCN(C)C1CCN(c2cccc(C)c2C)CC1	-16
Cc1cc(Nc2cc(C(F)(F)F)nc3c(Cl)cccc23)on1	-80*
O=C(CCC(=O)NC1CCCCCC1)NCCn1nnc2ccccc21	50
Cn1cnc2c(NCc3ccccc3)nc(NCCO)nc21	7
CCOc1cccc(C2c3[nH]c4ccccc4c3CCN2C(=O)c2cccnc2)c1 (centres undefined)	189
CO[C@@H]1CN(C)C(=O)c2ccc(NC(=O)Nc3cc(F)ccc3F)cc2OC[C@H](C)N(C(=O)c2ccccn2)C[C@@H]1C	2
CS(=O)(=O)NC1CCN(c2nc(-c3ccccc3)nc3c2CCC3)CC1	-14
Cc1ccccc1-c1nc(Cn2ccn3nc(-c4ccc5c(c4)OCO5)cc3c2=O)c(C)o1	58
O=C(CN1CCCCC1)N1CCOC(CCCc2ccccc2)C1 (centres undefined)	-19
O=c1[nH]c2cc3c(cc2cc1CNc1cccc2c1CCCC2)OCCO3	7
Cc1oc(-c2ccc(C(=O)NCCCN3CCCC3=O)cc2)nc1CN1CCc2ccccc21	162
O=c1oc2ccccc2cc1-c1csc(-c2ccccc2Cl)n1	6
CCS(=O)(=O)N1CCC2(CC1)OC(=O)C(C)=C2C(=O)Nc1c(C)cc(C)cc1C	22
FC(F)(F)c1ccc(-c2nnc3ccc(N4CCCCC4)nn23)cc1	-109*
CCN1CCC2(CN(S(C)(=O)=O)CC23CCN(Cc2cnn(C)c2)CC3)C1=O (centres undefined)	-7
